# Bioassay records from PubChem.
# Pf apPOL inh – Pf-apPOL DNA polymerase inhibition | Recombinant Pf-apPOL, molecular beacon fluorescence, 1.5 h | inhibition, % at 10 µM | actives 0.25% (n = 210,000) | AID 1794808
# mHTT CaM bind – inhibitors of human mutant huntingtin-calmodulin interaction; AlphaScreen His-mHTT/GST-CaM binding, luminescence; inhibition, % at 15 µM; actives 3.6% (n = 190,000);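 note: 0% = both proteins with DMSO and 100% = one protein alone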
# An asterisk follows results filed as active; . = no result shown; + = active, no number. The list is not random: actives were taken first. Their share in the collection is about 3.6%. Cut-off read from the data, not from the text of the source: active = inhibition above about 50%; inactive = the rest.
SMILES,Pf apPOL inh,mHTT CaM bind
O=C(c1ccccc1Cl)N1N=C2CCCCC2C1(O)C(F)(F)F (centres undefined),-1,-2
Cc1ccc(CNC(=O)CN(c2ccccc2)S(=O)(=O)c2ccccc2[N+](=O)[O-])cc1,2,0
O=C(CC(=O)Nc1nc(C23CC4CC(CC(C4)C2)C3)cs1)NCc1ccccc1,-7,14
O=C1Nc2ccccc2/C1=N\N1CCN(C2c3ccccc3-c3ccccc32)CC1,.,+
O=C(Nc1c2c(nn1-c1cccc(Cl)c1)CSC2)c1c(F)cccc1F,-5,23
COc1cc(OC)cc(C2=Cc3ccccc3C(CC(C)=O)N2c2ccc(C#CCCO)cc2)c1 (centres undefined),-4,-9
COc1cc2c(c(OC)c1[N+](=O)[O-])C=CC1(O2)N(C)c2ccccc2C1(C)C (centres undefined),3,32
FC(F)Oc1ccccc1C1CC(c2ccc(I)cc2)Nc2ncnn21 (centres undefined),-3,53*
CCCCCCN1C[C@H](n2cc(C3CC3)nn2)[C@@H](O)C[C@@H]1c1ccc(Cl)cc1,-1,100*
COc1ccc(-c2cn3c(n2)c(=C2CCCN2)c(=O)n3-c2ccccc2)cc1,-7,63*
COc1ccccc1C(=O)N1CCc2c(c(C(=O)NCc3ccccc3)nn2C)C1,-5,36
CCCCS(=O)(=O)N1CCC(c2cc(=O)n3nccc3n2C)CC1,-2,7
Cc1cccc2c(=O)n(C3CCN(S(=O)(=O)c4ccccc4)CC3)cnc12,0,-3
c1ccc2nc(-c3nc4ccccc4[nH]3)ccc2c1,9,3
CCOc1ccc(C(Nc2ccccn2)c2ccc3ccc(C)nc3c2O)cc1OC (centres undefined),1,49
COc1ccc(CNc2ccccc2)cc1C,-2,8
COc1cccc(C(=O)N2CCc3c(c(C(=O)NCc4ccc(Cl)cc4)nn3C)C2)c1,-2,90*
O=C(NCCCn1ccnc1)C(=O)Nc1ccc(F)c(Cl)c1,-2,70*
O=C(Nc1ccc(N2CCN(c3ccccc3)C2=O)nc1)c1cccc(Cl)c1,-1,-8
Nc1c(N)c(N)c(N)c(N)c1N,.,64*
NC(=O)c1cccc2c1NC(C(=O)O)C1CC=CC21 (centres undefined),1,71*
Cc1cc(C(=O)Nc2nc3ccc(S(N)(=O)=O)cc3s2)no1,-3,-8
O=C1C(=Cc2ccco2)N2CCC1CC2,2,.
Cc1nn(-c2nc3ccccc3s2)c2c1C(c1ccccc1)CC(=O)N2 (centres undefined),1,-4
COc1cc(OC)c2ccc(=O)oc2c1C(CCN1CCN(c2ccccc2)CC1)c1ccc(N(C)C)cc1 (centres undefined),-2,84*
SMILES,Pf apPOL inh,mHTT CaM bind
COc1ccc(-c2cc(C(=O)N3CCC(c4ccccc4OC)CC3)no2)cc1,-2,-9
CC1(C)CC(=O)C2=C(C1)Nc1ccc3ncccc3c1C2c1ccccn1 (centres undefined),-1,1
COc1ccc(C(C#N)N2N=C(c3ccccc3)CC2c2ccccc2)cc1OC (centres undefined),-3,79*
COc1ccc(C=CC(=O)c2cc(F)ccc2O)c(OC)c1,1,24
CS(=O)(=O)N1CCC(Oc2ccc(-n3cnnn3)cc2)CC1,-8,-8
O=C(/C=C/c1ccccc1)Nc1c2c(nn1-c1ccc([N+](=O)[O-])cc1)CSC2,-10,56*
COc1cc(/C=c2\sc3nc4ccccc4n3c2=O)cc([N+](=O)[O-])c1O,1,57*
Cc1[nH]nc2c1C(c1cccs1)C(C#N)=C(N)O2 (centres undefined),-8,-2
CC(C)(C)N1CC(CO)([N+](=O)[O-])C1,.,-3
O=C(C1CCC1)N1CCN(C2=NN=C(c3cccs3)CS2)CC1,-5,78*
CC(C)c1nn(-c2ccc(Cl)c(Cl)c2)c(C(C)C)c1C(=O)N1CCOCC1,-2,67*
CC(C)CNC(=O)N1CCCC1c1ccc(Cl)cc1 (centres undefined),5,-2
COc1cccc(-c2nc(C3CCN(C(=O)c4ccc(Br)cc4)CC3)no2)c1,2,49
CC(Oc1ccccc1F)C(=O)N1CCN(c2ccc3nnc(-c4ccco4)n3n2)CC1 (centres undefined),6,9
COc1ccc(OC)c(CN2CCc3nc(N4CCCC4)ncc3C2)c1,7,0
COc1ccc(OC)c(NC(=O)C2=C(C)NC(=O)NC2c2cccc([N+](=O)[O-])c2)c1 (centres undefined),-1,-1
Cc1cccc(-c2nocc2CCC(=O)NCc2cc(F)cc(F)c2)c1,2,-24
N#Cc1c(C#N)c(N)n(N)c1N,.,100*
COc1ccc(OCC(=O)N2CCC3(CC2)Nc2cc(C)ccc2-n2cccc23)cc1,4,54*
O=c1[nH]c2ccccc2n1CCCSc1nc2ccccc2o1,-5,51*
N#CC(=Cc1c(Cl)cccc1Cl)S(=O)(=O)c1ccc(Cl)cc1,-5,.
COCOCCn1cc(CN2CCS(=O)(=O)N(Cc3ccc(-c4ccc(Cl)c(Cl)c4)cc3)C(C)C2=O)nn1 (centres undefined),-6,99*
COc1ccc(OC)c(Nc2nc(-c3sc(N)nc3C)cs2)c1,-11,81*
O=C(Nc1cccc(F)c1)N1CCc2c(nc3cc(-c4ccccc4Cl)[nH]n3c2=O)C1,0,73*
CCOc1ccc(C2C3=C(CCCC3=O)Nc3ccc4ncccc4c32)cc1 (centres undefined),-1,36
SMILES,Pf apPOL inh,mHTT CaM bind
O=C(COc1ccc(Cl)cc1)N1CCC2(CC1)Nc1ccccc1-n1cccc12,-2,93*
COc1ccc(CC(=O)N2CCC(c3noc(-c4ccccc4OC)n3)CC2)cc1,-1,21
O=C(NCCc1ccccc1)c1ccc2c(c1)NC(=O)C(N1CCCC1)S2 (centres undefined),-14,11
Cc1cc(C)n(CC(=O)Nc2ccc3c(c2)OCCO3)c(=O)c1C#N,-6,-17
N#Cc1cccc(CN2CCCC(c3nc(-c4ccncc4)n[nH]3)C2)c1 (centres undefined),-7,18
CCOc1ccccc1C1CC(c2ccc(F)cc2)Nc2nc(N)nn21 (centres undefined),-2,72*
